Bioassay records (PubChem BioAssay)
BAP1 inh – inhibitors of BAP1 deubiquitinase, primary screen, biochemical, Ub-AMC fluorescence, kinetic. Ubiquitin carboxyl-terminal hydrolase BAP1 (Homo sapiens), Q92560. recombinant BAP1, Ub-AMC hydrolysis fluorescence kinetic; stronger effect = lower value. calls only at 20 µM. actives 0.48% (n = 72,000);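 active = activity remaining at or below 50% of control, provided the compound also passes the data quality filters; inactive = the rest, including low values that fail the filters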;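 note: 100% = DMSO wells rate and 0% = substrate alone blank rate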
Target sequence (Q92560 whole entry, looked up): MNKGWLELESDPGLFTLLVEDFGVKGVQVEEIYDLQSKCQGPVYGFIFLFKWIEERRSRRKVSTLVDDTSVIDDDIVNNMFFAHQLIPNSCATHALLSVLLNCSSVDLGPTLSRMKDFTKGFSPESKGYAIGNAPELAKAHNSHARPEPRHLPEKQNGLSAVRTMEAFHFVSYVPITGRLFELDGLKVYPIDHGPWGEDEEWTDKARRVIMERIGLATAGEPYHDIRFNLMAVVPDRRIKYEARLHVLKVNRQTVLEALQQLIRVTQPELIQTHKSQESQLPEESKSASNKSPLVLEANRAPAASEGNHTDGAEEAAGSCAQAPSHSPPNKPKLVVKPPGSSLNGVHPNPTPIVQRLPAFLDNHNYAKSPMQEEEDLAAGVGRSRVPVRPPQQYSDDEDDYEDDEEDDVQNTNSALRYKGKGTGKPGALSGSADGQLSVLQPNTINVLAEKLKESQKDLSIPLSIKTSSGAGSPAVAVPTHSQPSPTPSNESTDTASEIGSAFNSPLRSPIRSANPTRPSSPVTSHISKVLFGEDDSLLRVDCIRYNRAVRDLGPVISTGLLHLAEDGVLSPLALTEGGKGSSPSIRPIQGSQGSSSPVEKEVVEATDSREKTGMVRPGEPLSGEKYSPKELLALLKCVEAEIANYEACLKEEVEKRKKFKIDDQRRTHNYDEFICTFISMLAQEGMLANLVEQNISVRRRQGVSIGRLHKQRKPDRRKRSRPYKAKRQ
M1 ag – M1 muscarinic receptor agonists, primary screen, CHO-M1 cells, Fluo-4 calcium, agonist mode. Muscarinic acetylcholine receptor M1. Fluo-4 calcium fluorescence; stronger effect = higher value. B-score at 10 µM. actives 3% (n = 64,000). AID 626, 2007;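 active = fluorescence rise, raw or as B-score row- and column-corrected plate score, outside the 99.7% band of its plate's samples, either direction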
Fluor 339 460 – intrinsic fluorescence of library compounds, ex339/em460 – biochemical, MLSMR library, data from DPM-DC assay, artefact control, profiling panel. compound autofluorescence, ex339/em460 nm, NADH buffer; stronger effect = higher value; 1 = no-compound wells, NADH background. fluorescence fold increase at 10 µM. actives 5.5% (n = 65,000). AID 709, 2007;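 active = at 10 µM, mean starting fluorescence two-fold or more over control wells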;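 note: signal is the first read of a kinetic run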
M1 antag – antagonists of rat M1 muscarinic receptor; B-score at 10 µM; CHO-M1 cells, Fluo-4 calcium, ACh EC80 antagonist mode; stronger effect = lower value; Muscarinic acetylcholine receptor M1 (Rattus norvegicus), P08482; AID 628, 2007; actives 3.4% (n = 64,000);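 active = calcium fluorescence response, raw or row-and-column corrected B-score, differing from the plate sample mean either way at a set confidence level, mostly lower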
WNV NS2B-NS3 inh – inhibitors of WNV NS2B-NS3 protease, primary screen, biochemical, fluorogenic substrate; Genome polyprotein (West Nile virus), P06935; fluorogenic substrate Ex360/Em465; stronger effect = lower value; z-score (concentration not given with the values); actives 0.18% (n = 65,000); AID 577, 2007; in the data active = z-score below about -3
Abs 340nm – compound light absorbance at 340 nm, profiling panel, artefact control, biochemical, MLSMR library, data from PS, PMK, MK assays; compound absorbance at 340 nm, fold over control; fold change at 10 µM; 65,000 tested, under 10 active;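 active = at 10 µM dose, initial 340 nm absorbance at least 2 fold that of control wells; inactive = change under 2 fold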;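 note: initial absorbance extrapolated from kinetic A340 decline of NADH oxidation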
Active calls of the source: *; i = inactive; . = no result given. Hits are enriched below; roughly 9.7% of the tested compounds scored in any of these assays.

SMILES	BAP1 inh	M1 ag	Fluor 339 460	M1 antag	WNV NS2B-NS3 inh	Abs 340nm
O=C(CN1C(=O)c2cccc3cccc1c23)NCc1cccnc1	i	-1.6	2	0.93	2.9	1.1
COc1ccccc1C1NC(=O)C(=O)/C1=C(/O)c1ccc(Br)cc1 (stereo not given)	i	.	.	.	.	.
CCC1C(=O)C(C)(C)C(=O)OC1c1cccc([N+](=O)[O-])c1 (stereo not given)	i	.	.	.	.	.
O=C(CSc1ccc(-c2nc3ccccc3[nH]2)cn1)N1CCN(C(=O)c2ccco2)CC1	.	12*	2.1*	-1	0.3	1.1
COc1ccc(-c2nc(C#N)c(N3CCCCCC3)o2)cc1OC	i	0.79	3.9*	-0.44	-0.84	1.1
CCOC(=O)N1CCC(NC(=O)c2cc3c(-c4ccc(OC)c(OC)c4)nn(C)c3s2)CC1	i	3.2	2.4*	-0.68	-0.38	1.1
CCOc1cc(NC(=O)c2ccco2)c(OCC)cc1NC(=O)c1cc(OC)c(OC)c(OC)c1	i	2.9	4*	-1.2	0.62	1.1
COc1ccccc1N1CCN(CCOc2c(OC)cccc2OC)CC1	i	1.4	1.1	2.5*	-0.33	1
O=[N+]([O-])c1ccccc1N1CCN(c2ccc([N+](=O)[O-])c3cccnc23)CC1	i	.	.	.	.	.
CC1=C(C(=O)OCCc2ccccc2)C(c2ccccc2[N+](=O)[O-])C2=C(CCCC2=O)N1 (stereo not given)	i	.	.	.	.	.
Cc1nnc2sc(-c3ccc(NC(=O)c4cccnc4)cc3)nn12	.	-0.43	1.1	-0.81	-0.39	1.1
Cn1c(C(=O)NC2CCCCC2)cc2sccc21	i	-0.19	1.1	-0.32	1.5	0.95
O=C(CN1C(=O)c2cccc3cccc1c23)Nc1cccnc1	i	-0.25	2.1*	0.63	-1.8	1
O=c1[nH]c2cc3c(cc2cc1CN(CCCO)Cc1nnnn1Cc1ccc(F)cc1)OCO3	.	-0.17	3.1*	-0.18	0.55	1.2
Cc1ccc(OCc2nnc(SCC(=O)Nc3sc(C)c(C)c3C#N)n2C)cc1	i	-0.044	1.1	0.05	-1.1	1.1
CC(C)CNC(=O)c1cccc(NC(=O)c2ccc(NC(=O)c3ccco3)cc2)c1	i	0.6	1.1	1.4*	0.96	1
N#Cc1c(N)n(CCOC(=O)c2cccc(Br)c2)c2nc3ccccc3nc12	.	-1.2	2.4*	-0.1	-0.26	1
CC(C)Cc1nc(N2CCN(C(=O)C(C)C)CC2)c(C#N)c2c1CCC2	i	2.5	2.1*	0.57	-0.32	1
c1cncc(Nc2nc(-c3cccnc3)cs2)c1	i	0.0068	1.1	-0.58	-0.03	1.1
COc1cc2cc(C(c3nnnn3C3CCCC3)N(C)C3CCCCC3)c(=O)[nH]c2cc1OC (stereo not given)	.	0.35	1.9	0.84	-1.3	1
CC1CN(C(=O)Nc2ccc3snnc3c2)c2ccccc21 (stereo not given)	i	1.7	1.1	0.12	-0.79	1.1
COc1ccccc1NC(=O)COC(=O)c1ccc(S(=O)(=O)NCc2ccco2)cc1	i	-0.89	1	-0.7	-0.23	1
COc1ccc(CN(Cc2cc3cc4c(cc3[nH]c2=O)OCO4)C(=O)NC2CCCCC2)cc1	i	-1.3	2.5*	0.54	0.54	1
COCCCNc1nc(-c2ccccc2)nc2ccccc12	i	.	.	.	.	.
COc1ccc2[nH]c(=O)c(CN(Cc3ccco3)C(=O)c3ccccc3)cc2c1	.	0.17	3.7*	-0.76	-0.3	1.1
SMILES	BAP1 inh	M1 ag	Fluor 339 460	M1 antag	WNV NS2B-NS3 inh	Abs 340nm
COC(=O)c1oc2nc(C)cc(C)c2c1N	i	0.0051	3.9*	-0.25	-0.51	1.1
CCOC(=O)C1=C(CC)NC2=C(C(=O)CCC2)C1c1ccncc1 (stereo not given)	i	.	.	.	.	.
O=C(O)c1ccccc1NS(=O)(=O)c1ccc2c3c(cccc13)C(=O)N2	i	-0.36	1.1	0.43	-0.67	1
O=C(CCc1nc2ccccc2[nH]1)N1CCN(C(=O)c2ccco2)CC1	i	-0.41	1	0.76	0.42	1
Cc1cc(C)c2ccc(C=Cc3ccccc3[N+](=O)[O-])nc2c1O	i	.	.	.	.	.
CS(=O)(=O)N1CCN(c2nc3ccccc3s2)CC1	i	0.35	1.1	-0.5	-0.03	1
CSc1nc2n(n1)C(c1cc(Br)ccc1F)C(C(=O)N(C)C)=C(C)N2 (stereo not given)	i	0.13	1.2	1.6*	-0.27	0.97
Cc1cccc(Cn2cnc3c(nnn3Cc3ccc(F)cc3)c2=O)c1	i	-0.028	1.1	-0.35	-1.1	0.98
CC(C)(C)c1ccc(C(=O)Oc2ccc(Cl)cc2)cc1	i	.	.	.	.	.
CCOC(=O)Nc1c(C)n(C)n(-c2ccccc2)c1=O	i	1.3	1.1	-1.3	0.83	1
CCCCNC(=O)c1cc2c(=O)n3cccc(C)c3nc2n(Cc2ccccc2)c1=N	i	.	4*	.	0.99	1.1
O=C(Nc1nc2ccccc2s1)c1cc([N+](=O)[O-])ccc1Cl	i	.	.	.	.	.
O=C(O)CCCC(=O)N1CCN(c2nc(-c3ccccc3)c3ccccc3n2)CC1	i	-0.023	2.1*	1.2	-0.54	1
CCn1nc(C(=O)OCC(=O)c2c[nH]c3ccccc23)c2ccccc2c1=O	i	6.1*	1.1	-1.3	-0.86	1
CN(C)c1oc(-c2ccc(OCc3ccccc3)cc2)nc1C#N	i	-0.45	3.9*	0.043	-0.21	1.1
CCOc1ccc(-c2nc(C#N)c(N3CCN(CC)CC3)o2)cc1	i	0.62	2.4*	-0.22	0.06	1.1
c1ccc2c(-c3nc4ncccc4o3)cccc2c1	.	1.4	3.8*	0.36	0.89	1.1
O=C(CSc1ccc2nnc(-c3ccccc3)n2n1)NCC1CCCO1 (stereo not given)	i	-0.039	2.2*	-1.1	-0.23	0.99
O=C1NCCc2c1[nH]c1c(Cl)ccc(Cl)c21	i	28*	1.6	0.2	-1.2	1
N#Cc1nc(-c2ccccc2)oc1N1CCCCC1	.	0.91	3.7*	0.57	-0.27	1.1
CCOC(=O)C1CCN(S(=O)(=O)c2cccc(-c3csc(C)n3)c2)CC1	i	-1.8	1.1	0.035	-0.37	0.98
N#Cc1nc(-c2ccc(OCc3ccccc3Cl)cc2)oc1NCCCn1ccnc1	i	-0.8	2.3*	0.66	-0.78	1.1
COc1ccc(CCN2CC(O)=C(c3nc4ccccc4c(=O)[nH]3)C2=N)cc1OC	i	0.041	2.3*	0.84	0.0019	1
CCOC(=O)c1ccc(N2CC(O)=C(c3nc4ccccc4c(=O)[nH]3)C2=N)cc1	.	3.6	2.4*	-0.013	-1.3	1.1
COc1ccccc1-c1c(C)nn2c(C)cc(C)nc12	i	0.8	1.1	0.23	0.82	1
